This is part of a sample that, as a whole, favours compounds with a hit. Of some 83,000 tested, about 20% had one in any assay.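 Assay: single dose, 48 h. Readout: percent growth (0 = no net growth; negative = cell death). Active: <10.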 Values without a mark were called inactive. The source made the active and inactive calls.
system: MDA-MB-468 breast; assay: NCI-60 one-dose screen, 48 h (100 = growth as untreated, 0 = no growth, -100 = all killed); conditions: 10 µM unless noted

In order of falling growth:
1. COc1ccc(-c2[nH][nH]c(=O)c2-c2nc3ccccc3s2)cc1  119%
2. CCOC(=O)c1sc(NC(=O)COc2cccc(/C=C3\Cc4ccc(Cl)cc4C3=O)c2)nc1C  118%
3. COc1cc2c(cc1OC)C1CCN3C(=O)CCC3N1CC2 (stereo not given)  107%
4. COc1cc(-c2n[nH]nc2-c2ccccn2)cc(OC)c1OC  104%
5. CC1CN(CCCOC(=O)Nc2ccc(Cl)cc2)CCN1C(C)(C)C (stereo not given)  104%
6. O=C(O)C1CCCCN1c1nc(Cl)nc(Cl)n1 (stereo not given)  102%
7. CCN(CC)CCN1C(=O)c2cccc3c(/C=C/CN4C(=O)c5cccc6cccc(c56)C4=O)ccc(c23)C1=O  99.2%
8. CCOC(=O)c1cc2c(n(C)c1=O)-c1cnn(-c3ccc(OC)cc3)c1CC2  93.2%
9. Cc1nc2cncc(C#Cc3cncc(C(=O)Nc4ccc(CN5CCN(C)CC5)c(C(F)(F)F)c4)c3)c2nc1C  37.3%
10. COc1ccc(/C=N\NC(=O)c2ccc3nc(-c4ccc(Br)cc4)[nH]c3c2)cc1  32.1%
11. COc1ccc2[nH]cc(-c3nc(-c4cn(C)c5c(Cl)nccc45)cs3)c2c1  18.1%
12. Cc1ccc(C2CC(c3cccs3)=NN2c2ccc(S(N)(=O)=O)cc2)s1 (stereo not given)  16.3%

With `C#Cc1ccc(-n2c(/C=C/c3ccc(O)cc3)nc3ncccc3c2=O)cc1` the growth was -10.6% (active).
`CC(C)C[C@H](NC(=O)[C@H](Cc1ccccc1)n1ccc(N2CCCCC2)cc1=O)B(O)O` was tested, and the growth was -24.1% (active).

`CC(=O)N(CCCCCCN(C(C)=O)C(C)=O)C(C)=O` showed a growth of 99.2% [100 µM].
